Data: publication PMC5540273 (PLoS ONE, 2017)
Values joined by “and” are separate entries in the source; they are usually repeats but may differ in a detail not shown here. Equal entries are not always repeated. Where two headings read alike, the source gives them in different places.

Tests used:
[1] = system: DMPK; settings: concentration: 1 μM, replicates: in singlicate, n = 1
[2] = system: T1, DRAK1; settings: concentration: 1 μM, replicates: in singlicate, n = 1
T1 construct: gene STK17A

[3] = system: T2, DRAK2; settings: concentration: 1 μM, replicates: in singlicate; n = 1
T2 construct: gene STK17B

[4] = system: DYRK1A; settings: concentration: 1 μM, replicates: in singlicate; n = 1
[5] = system: DYRK1B; settings: concentration: 1 μM, replicates: in singlicate, n = 1
[6] = system: DYRK2; settings: concentration: 1 μM, replicates: in singlicate, n = 1
[7] = system: EGFR; settings: concentration: 1 μM, replicates: in singlicate, n = 1
[8] = system: EIF2AK1; settings: concentration: 1 μM, replicates: in singlicate; n = 1
[9] = system: EPHA1; settings: concentration: 1 μM, replicates: in singlicate, n = 1
[10] = system: EPHA2; settings: concentration: 1 μM, replicates: in singlicate, n = 1
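Note: KINOMEscan kinase panel screen.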

O=C1Cc2cc(Nc3nc(NCc4cccc(S(=O)(=O)C(F)(F)F)c4)ncc3C(F)(F)F)ccc2N1
%Inh [1]: 5% | %Inh [2]: 6% | %Inh [3]: 0% | %Inh [4]: 13% | %Inh [5]: 26% | %Inh [6]: 0% | %Inh [7]: 0% | %Inh [8]: 0% | %Inh [9]: 19% | %Inh [10]: 3%

O=C(Nc1n[nH]c2cc(-c3cccc(F)c3)ccc12)C1CC1 [SB-735464]
%Inh [1]: 0% | %Inh [2]: 7% | %Inh [3]: 0% | %Inh [4]: 10% | %Inh [5]: 0% | %Inh [6]: 16% | %Inh [7]: 0% | %Inh [8]: 0% | %Inh [9]: 25% | %Inh [10]: 0%

Cn1cc(-c2ccc3c(c2)CCN3C(=O)Cc2ccccc2Cl)c2c(N)ncnc21 [GSK2608885]
%Inh [1]: 0% | %Inh [2]: 0% | %Inh [3]: 0% | %Inh [4]: 7% | %Inh [5]: 12% | %Inh [6]: 29% | %Inh [7]: 100% | %Inh [8]: 6% | %Inh [9]: 88% | %Inh [10]: 77%

COc1ccc(COc2cc(-n3cnc4ccccc43)sc2C(N)=O)cc1 [GSK1024304]
%Inh [1]: 29% | %Inh [2]: 16% | %Inh [3]: 0% | %Inh [4]: 16% | %Inh [5]: 12% | %Inh [6]: 12% | %Inh [7]: 4% | %Inh [8]: 0% | %Inh [9]: 0% | %Inh [10]: 0%

CC(C)(C)n1cnc2c(N)ncnc21 [SKF-97359]
%Inh [1]: 9% | %Inh [2]: 0% | %Inh [3]: 6% | %Inh [4]: 0% | %Inh [5]: 61% | %Inh [6]: 0% | %Inh [7]: 39% | %Inh [8]: 0% | %Inh [9]: 0% | %Inh [10]: 0%

O=c1cc(N2CCOCC2)nc2n(Cc3cccc(C(F)(F)F)c3)ccn12 [GSK2297543]
%Inh [1]: 9% | %Inh [2]: 0% | %Inh [3]: 0% | %Inh [4]: 6% | %Inh [5]: 0% | %Inh [6]: 5% | %Inh [7]: 25% | %Inh [8]: 0% | %Inh [9]: 0% | %Inh [10]: 13%

O=C(Nc1cccc(-c2nn3ncccc3c2-c2ccnc(Nc3cccc(C(F)(F)F)c3)n2)c1)c1c(F)cccc1F [GSK299495]
%Inh [1]: 0% | %Inh [2]: 4% | %Inh [3]: 0% | %Inh [4]: 14% | %Inh [5]: 0% | %Inh [6]: 0% | %Inh [7]: 99.1% | %Inh [8]: 18% | %Inh [9]: 41% | %Inh [10]: 0%

Cc1ccc(NC(=O)c2ccnc(N3CCN(C)CC3)c2)cc1-c1ccc(C(=O)NCC2CC2)cc1 [GW775604]
%Inh [1]: 7% | %Inh [2]: 0% | %Inh [3]: 0% | %Inh [4]: 0% | %Inh [5]: 0% | %Inh [6]: 0% | %Inh [7]: 0% | %Inh [8]: 0% | %Inh [9]: 0% | %Inh [10]: 0%

NCC(NC(=O)c1cc(-c2cn[nH]c2)c(-c2ccnc3[nH]ccc23)s1)c1ccccc1.O=C(O)C(F)(F)F.O=C(O)C(F)(F)F (centres unmarked) [GSK1325775]
%Inh [1]: 95.8% | %Inh [2]: 90.6% | %Inh [3]: 0% | %Inh [4]: 44% | %Inh [5]: 35% | %Inh [6]: 79% | %Inh [7]: 4% | %Inh [8]: 0% | %Inh [9]: 13% | %Inh [10]: 0%

CC(C)(CN)c1nc(-c2ccc(Cl)c(O)c2)c(-c2ccncc2)[nH]1.O=C(O)C(F)(F)F [SB-477794]
%Inh ([1]; 1 µM): 0% and 98.6% | %Inh ([2]; 1 µM): 0% and 5% | %Inh [3]: 0% | %Inh [4]: 0% | %Inh ([5]; 1 µM): 0% and 5% | %Inh ([6]; 1 µM): 0% and 5% | %Inh ([7]; 1 µM): 70% and 47% | %Inh [8]: 0% | %Inh ([9]; 1 µM): 97.1% and 95.8% | %Inh ([10]; 1 µM): 26% and 33%

CN(C(=O)c1ccc(-c2cc(-c3c[nH]nc3-c3ccccn3)ccn2)cc1)C1CCOCC1 [GW810083]
%Inh [1]: 0% | %Inh [2]: 1% | %Inh [3]: 2% | %Inh [4]: 0% | %Inh [5]: 9% | %Inh [6]: 9% | %Inh [7]: 0% | %Inh [8]: 0% | %Inh [9]: 0% | %Inh [10]: 0%

COc1ccc(Nc2ncc(C#N)c(Nc3ccccc3C(N)=O)n2)cc1N1CCN(C)CC1.Cl [GSK1558669]
%Inh [1]: 88% | %Inh [2]: 99.1% | %Inh [3]: 83% | %Inh [4]: 99.8% | %Inh [5]: 87% | %Inh [6]: 99.1% | %Inh [7]: 92.7% | %Inh [8]: 48% | %Inh [9]: 92.9% | %Inh [10]: 80%

Cc1cccc(-c2nc(Nc3ccc4ncsc4c3)c3ccccc3n2)n1 [GW867588]
%Inh [1]: 0% | %Inh [2]: 0% | %Inh [3]: 0% | %Inh [4]: 3% | %Inh [5]: 0% | %Inh [6]: 33% | %Inh [7]: 2% | %Inh [8]: 0% | %Inh [9]: 0% | %Inh [10]: 0%

Cl.Oc1cccc(Nc2ccnc3cc(-c4ccncc4)ccc23)c1 [GW494601]
%Inh [1]: 0% | %Inh [2]: 11% | %Inh [3]: 0% | %Inh [4]: 25% | %Inh [5]: 7% | %Inh [6]: 43% | %Inh [7]: 76% | %Inh [8]: 0% | %Inh [9]: 98.8% | %Inh [10]: 84%

COc1cc2c(cc1OCCN1CCN(C)CC1)ncc1c3ccc(C#N)cc3[nH]c21
%Inh [1]: 0% | %Inh [2]: 100% | %Inh [3]: 100% | %Inh [4]: 94.6% | %Inh [5]: 62% | %Inh [6]: 60% | %Inh [7]: 0% | %Inh [8]: 0% | %Inh [9]: 0% | %Inh [10]: 0%

Cc1c2ccc(N(C)c3ccnc(Nc4cccc(S(N)(=O)=O)c4)n3)cc2nn1Cc1ccccc1.Cl.Cl [GW787226]
%Inh [1]: 8% | %Inh [2]: 3% | %Inh [3]: 16% | %Inh [4]: 0% | %Inh [5]: 0% | %Inh [6]: 0% | %Inh [7]: 5% | %Inh [8]: 0% | %Inh [9]: 21% | %Inh [10]: 4%

Fc1ccc(-c2nn3c(OCC(F)(F)F)cccc3c2-c2ccncc2)cc1 [GW514784]
%Inh [1]: 0% | %Inh [2]: 18% | %Inh [3]: 0% | %Inh [4]: 3% | %Inh [5]: 0% | %Inh [6]: 10% | %Inh [7]: 20% | %Inh [8]: 0% | %Inh [9]: 8% | %Inh [10]: 7%

Cc1cn2c(=O)cc(N3CCOCC3)nc2n1Cc1cccc(Cl)c1Cl [GSK2334006]
%Inh [1]: 12% | %Inh [2]: 0% | %Inh [3]: 12% | %Inh [4]: 20% | %Inh [5]: 36% | %Inh [6]: 0% | %Inh [7]: 45% | %Inh [8]: 2% | %Inh [9]: 51% | %Inh [10]: 21%

COCCNC(=O)c1ccc(-c2cc(C(=O)NC3CC3)cc(F)c2C)cc1 [GW868318]
%Inh [1]: 20% | %Inh [2]: 13% | %Inh [3]: 0% | %Inh [4]: 9% | %Inh [5]: 21% | %Inh [6]: 28% | %Inh [7]: 21% | %Inh [8]: 22% | %Inh [9]: 29% | %Inh [10]: 7%

O=C(NCCNc1ccnc(Nc2ccc(F)cc2)n1)c1cc2ccccc2s1 [GSK1379874]
%Inh [1]: 0% | %Inh [2]: 8% | %Inh [3]: 33% | %Inh [4]: 2% | %Inh [5]: 17% | %Inh [6]: 15% | %Inh [7]: 23% | %Inh [8]: 0% | %Inh [9]: 10% | %Inh [10]: 30%
